# Results as given in PubChem BioAssay.
# Biological target: NADPH oxidase 5 (Homo sapiens) (UniProt Q96PH1)
# Assay: compounds shifting NOX5 Amplex Red fluorescence – cell-based, HEK293-NOX5, NOX inhibitor project, primary screen (AID 1161)
# Conditions: HEK293-NOX5, ionomycin, 45 min, higher = more signal
# Chain of NADPH oxidase 5 (Homo sapiens) (Q96PH1 whole entry, looked up): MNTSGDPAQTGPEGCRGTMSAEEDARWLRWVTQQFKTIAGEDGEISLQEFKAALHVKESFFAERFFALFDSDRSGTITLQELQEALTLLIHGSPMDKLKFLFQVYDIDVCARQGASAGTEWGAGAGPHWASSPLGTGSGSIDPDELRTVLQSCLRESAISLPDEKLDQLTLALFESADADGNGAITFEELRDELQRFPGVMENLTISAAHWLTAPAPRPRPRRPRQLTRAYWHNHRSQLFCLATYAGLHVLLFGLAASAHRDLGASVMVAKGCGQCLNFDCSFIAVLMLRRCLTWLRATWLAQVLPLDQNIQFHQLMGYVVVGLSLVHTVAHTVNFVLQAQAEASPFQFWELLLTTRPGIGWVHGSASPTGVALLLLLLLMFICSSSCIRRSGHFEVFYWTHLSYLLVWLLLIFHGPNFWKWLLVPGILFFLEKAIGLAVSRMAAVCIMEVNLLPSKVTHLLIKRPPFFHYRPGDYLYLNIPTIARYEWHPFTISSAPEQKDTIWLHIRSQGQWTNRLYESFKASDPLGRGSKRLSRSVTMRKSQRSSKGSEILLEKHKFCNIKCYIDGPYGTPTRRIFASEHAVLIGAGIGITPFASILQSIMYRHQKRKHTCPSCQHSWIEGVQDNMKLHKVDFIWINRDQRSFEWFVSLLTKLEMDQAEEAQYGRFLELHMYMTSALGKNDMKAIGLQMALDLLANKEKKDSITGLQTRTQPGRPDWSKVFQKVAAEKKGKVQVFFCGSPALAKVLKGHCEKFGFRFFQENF
row,SMILES,z-score
1,Cc1cc(C)c(-c2cc([C@H](C)ON=C[C@@H](C)[C@H](OCc3ccccc3)C(C)C)on2)c(C)c1,-0.45
2,CC(CCN1CCCCc2nc(C)c(C)cc21)=NO[C@H](C)c1cn([C@@H]2COC[C@H]2O)nn1,-0.376
3,COC(=O)[C@H](C)NC(=O)CCC1CC(OC(=O)NCc2ccc3c(c2)OCO3)CC2(CCCC(COC(=O)NCc3ccccc3)O2)O1 (stereo partly drawn),0.654
4,CC(=O)OC[C@H]1O[C@H](C#CCC2CCCCC2)C=C[C@@H]1OC(C)=O,1.74
5,CN1CCc2nc(-c3ccccc3)c(-c3ccccc3)cc2C1,-0.409
6,CO[C@H]1COC(=O)CCC[C@H](C)[C@H](OC)COC(=O)CC=C[C@@H]1C,0.381
7,COCOc1ccc(Br)cc1C(=O)C=Cc1ccc2c(c1)OCO2,-1.03
8,CCN1C(=O)[C@H]2[C@H]3[C@H](O)[C@H](O)CC(=NO[C@@H](C)c4cc(-c5c(C)cc(C)cc5C)no4)[C@@H]3CC[C@H]2C1=O,0.211
9,C[C@@H](c1ccccc1)N1C(=O)[C@H]2[C@H]3[C@H](O)[C@H](O)CC(=NNC(=O)OCc4ccccc4)[C@@H]3CC[C@H]2C1=O,-0.0584
10,CO[C@H]1COC(=O)CCC[C@H](C)[C@@H](OC)COC(=O)CC=C[C@@H]1C,0.344
11,CO[C@H]1COC(=O)CC=C[C@H](C)[C@H](OC)COC(=O)[C@@H](C)NC(=O)CC=C[C@@H]1C,0.197
12,CC(CCN1CCCc2nc(C)c(C)cc21)=NOC[C@@H](C)[C@H](OCc1ccccc1)C(C)C,-1.12
13,COc1ccc(COC(=O)NN=C2C[C@@H](O)[C@@H](O)[C@@H]3[C@@H]4C(=O)N([C@@H](C)c5ccccc5)C(=O)[C@@H]4CC[C@H]23)cc1,-0.419
14,C=C(C)C(=O)OC[C@H]1CN2[C@@H](CC[C@@H](C)[C@@H]2c2ccc(Br)cc2)C(=O)O1,-1.61
15,O=C1[C@H]2[C@H]3[C@H](O)[C@H](O)CC(=NOC[C@@H](O)COCc4ccco4)[C@@H]3CC[C@H]2C(=O)N1Cc1ccc2c(c1)OCO2,0.351
16,O=C(NN=C1C[C@@H](O)[C@@H](O)[C@@H]2[C@@H]3C(=O)N(c4ccc(F)cc4F)C(=O)[C@@H]3CC[C@H]12)OCc1ccccc1,0.866
17,CC(=O)OC[C@H]1O[C@H](CC=NOC[C@@H](O)COCc2ccco2)C=C[C@@H]1OC(C)=O,0.0957

row,SMILES,z-score
1,CCN1C(C)=C(C(=O)OC)[C@@H](c2ccccc2)N2C(=O)[C@](O)(C(=O)OC)CC(C(C)=O)=C12,0.697
2,CC(C)CON=C1C[C@@H](O)[C@@H](O)[C@@H]2[C@@H]3C(=O)N([C@@H](C)c4ccccc4)C(=O)[C@@H]3CC[C@@H]12,-0.519
3,COC(=O)CC=C1c2ccccc2[C@H](OC)[C@H]1C,0.199
4,CC(=O)OC[C@H]1O[C@H](CC=NOC[C@@H](O)[C@H]2O[C@@H]3OC(C)(C)O[C@@H]3[C@H]2O)C=C[C@@H]1OC(C)=O,-0.515
5,C#CCCCON=C1C[C@@H](O)[C@@H](O)[C@@H]2[C@@H]3C(=O)N(C[C@@H]4CCCO4)C(=O)[C@@H]3CC[C@H]12,-1
6,CCN1C(=O)[C@H]2[C@H]3[C@H](O)[C@H](O)CC(=NNC(=O)OCc4ccccc4)[C@H]3CC[C@H]2C1=O,0.0659
7,C[C@@H]1CC[C@H]2C(=O)OC(Cc3ccccc3)CN2[C@H]1c1ccc(Br)cc1 (stereo partly drawn),0.151
8,CC(C)=NOC(C)CN1CCCCc2nc(C)c(C)cc21 (stereo not drawn),-0.417
9,COC(=O)[C@@H]1CC[C@H](C)[C@@H](c2ccc(C)cc2)N1C(=O)c1ccc(C=NOC[C@@H](O)[C@H]2O[C@@H]3OC(C)(C)O[C@@H]3[C@H]2O)cc1,0.417
10,CCOC(=O)[C@H](Cc1ccccc1)NC(=O)CCC1CC(OC(=O)NCc2cccc3ccccc23)CC2(CCCC(COC(=O)NCCc3ccccc3OC)O2)O1 (stereo partly drawn),1.06
11,CON=C[C@@H](OC)[C@H](C)C=CCC(=O)OC,-0.945
12,O=C(NCCC[N+]1=CC=NC1c1ccccc1)N1CCCc2nc(-c3ccc(Br)cc3)ccc21 (stereo not drawn),-1.64
13,COc1cccc([C@H](O)Cn2cc(-c3ccc(CON=C(C)C)cc3)nn2)c1,-0.169
14,C=CC[C@@H]1C=C[C@H](Oc2ccc(C)cc2)[C@@H](COC(=O)NCc2cccc3ccccc23)O1,-0.146
15,COC(=O)[C@H](C)NC(=O)CCC1CC(OC(=O)NCCc2ccc(F)cc2)CC2(CCCC(COC(=O)NCCOc3ccccc3)O2)O1 (stereo partly drawn),0.382
16,CO[C@@H](C(C)C)[C@@H](C)C1OC(=O)CC1O (stereo partly drawn),0.368
